# Test results reported in PubChem BioAssay AID1671192 (National Center for Advancing Translational Sciences (NCATS), 2021).
# Records with an inconclusive call do not appear. Active and inactive are the calls of the source. Calls come from the whole dose curve; as a rule, active = well fitted curve in the direction sought with a large enough effect; inconclusive = small, poorly fitted or top-dose-only effect, or another doubt; inactive = no such curve, though single readings can be large or run the other way.
# Target: Polyunsaturated fatty acid lipoxygenase ALOX15 (Homo sapiens) (UniProt P16050)
# Assay: Counterscreen qHTS for inhibitors of human arachidonate 12S-lipoxygenase (ALOX12): ALOX15 Assay
# Details: purified ALOX15 enzyme activity; series mostly up to 110 µM
# Summary of the method: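 Purified human ALOX15 (15hLO-1) at 40 nM in 25 mM HEPES, 0.01% Triton X-100, pH 7.5, preincubated with compound 15 min at RT. Then 50 uM arachidonic acid for 30 min; hydroperoxide detected by Fe-xylenol orange as the 573/405 nm absorbance ratio.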
# Chain of Polyunsaturated fatty acid lipoxygenase ALOX15 (Homo sapiens) (P16050 whole entry, looked up): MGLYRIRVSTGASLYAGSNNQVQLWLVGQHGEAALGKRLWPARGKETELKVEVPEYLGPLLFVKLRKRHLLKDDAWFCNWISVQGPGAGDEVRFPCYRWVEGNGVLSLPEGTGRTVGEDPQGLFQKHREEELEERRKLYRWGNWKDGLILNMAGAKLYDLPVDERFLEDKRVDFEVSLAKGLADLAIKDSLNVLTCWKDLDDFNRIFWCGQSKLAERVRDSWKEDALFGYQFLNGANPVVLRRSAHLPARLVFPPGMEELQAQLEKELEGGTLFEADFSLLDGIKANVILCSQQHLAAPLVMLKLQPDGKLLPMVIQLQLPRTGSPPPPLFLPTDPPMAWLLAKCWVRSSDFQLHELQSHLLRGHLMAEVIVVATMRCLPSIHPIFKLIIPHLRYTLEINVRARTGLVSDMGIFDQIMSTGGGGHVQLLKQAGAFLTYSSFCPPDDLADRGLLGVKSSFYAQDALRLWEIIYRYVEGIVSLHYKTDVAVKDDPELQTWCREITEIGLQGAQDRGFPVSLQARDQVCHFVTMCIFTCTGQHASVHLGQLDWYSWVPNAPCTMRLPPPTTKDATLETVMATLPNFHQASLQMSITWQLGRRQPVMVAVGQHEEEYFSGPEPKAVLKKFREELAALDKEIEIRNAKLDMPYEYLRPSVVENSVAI
row,Compound,outcome
1,Cc1cc(Cl)ccc1-c1cccc(C=O)c1,inactive
2,CN1CC(=O)N(C2CCCNCC2)Cc2c1ncnc2N1CCCC(CO)C1 (configuration not stated),inactive
3,c1cc2c(cc1OC1CN(CC3CCCCC3)C1)OCO2,inactive
4,CCc1ccc(CN2CCCC3(Cc4ccccc4CNC3=O)C2)s1 (configuration not stated),inactive
5,COc1cccc([S+](=O)([O-])N2CC(Oc3ccc(F)c(F)c3)C2)c1,inactive
6,O=C1NCc2ccccc2CC12CCN(Cc1ccccc1Br)C2 (configuration not stated),inactive
7,CN1CC(=O)N(C2CCCNC2)Cc2c1ncnc2N1CCN(Cc2ccccc2)CC1 (configuration not stated),inactive
8,CS(=O)(=O)N1CCC2(CC1)CN(Cc1ccc(O)cc1)Cc1ccccc1O2,inactive
9,O=C1NCc2ccccc2CC12CCCN2CC1=CCCCC1 (configuration not stated),inactive
10,O=C(O)c1cccc(-c2ccc(OC(F)(F)F)cc2)c1,inactive
11,COc1ccc(CN2CCCC23Cc2ccccc2CNC3=O)c(O)c1 (configuration not stated),inactive
12,CN1CC(=O)N(C2CCCNC2)Cc2c(NCCCO)ncnc21 (configuration not stated),inactive
13,CN1CC(=O)N(C2CNC2)Cc2c(NC3CC3)ncnc21,inactive
14,O=C(O)c1cccc(-c2ccsc2)c1,inactive
15,CN1CC(=O)N(C2CCNCC2)Cc2c(NCCOc3ccccc3)ncnc21,inactive
16,CC(=O)N1CCC2(CC1)CN(C(=O)Cc1csc(N)n1)Cc1ccccc1O2,inactive
17,O=Cc1ccc(-c2cccc(O)c2)cc1,inactive
18,COc1ccc(-n2nc3n(c2=O)CCN(C(=O)c2ccccn2)C3)cc1,inactive
19,CCc1nc2c(c(-c3ccc(OC)cc3)n1)CCN(Cc1cccc3ccccc13)CC2,inactive

row,Compound,outcome
1,CN1CC(=O)N(C2CCCNCC2)Cc2c(NCCCO)ncnc21 (configuration not stated),inactive
2,COc1ccc(N2CC3CCC(C2)N3C(=O)c2ccc3c(c2)OCO3)cc1,inactive
3,CCN1CCCC2(Cc3ccccc3CN(C(=O)c3ccccc3)C2)C1 (configuration not stated),inactive
4,C[S+](=O)([O-])N1CC2(CCN(Cc3ccc(Cl)cc3)C2)Cc2ccccc21 (configuration not stated),inactive
5,NC(C(=O)N1CCC2(CC1)CN(C(=O)Cc1cccc(Cl)c1)CCO2)c1ccccc1 (configuration not stated),inactive
6,O=C1NCc2ccccc2CC12CCN(Cc1ccc(F)cc1F)CC2,inactive
7,CCOC(=O)N1CCC(NC)CC1,inactive
8,CN1CC(=O)N(C2CCCNC2)Cc2c(NC3CCC3)ncnc21 (configuration not stated),inactive
9,O=C1NCc2ccccc2CC12CCN(Cc1ccnc3ccccc13)C2 (configuration not stated),inactive
10,CN1CC(=O)N(C2CCNCC2)Cc2c1ncnc2N1CCCC1CO (configuration not stated),inactive
11,COc1cccc([S+](=O)([O-])N2CCn3c(nn(-c4ccc(Cl)cc4)c3=O)C2)c1,inactive
12,O=C1NCc2ccccc2CC12CCN(Cc1ccc(Cl)o1)C2 (configuration not stated),inactive
13,COc1ccc(C(=O)N2CCc3nc(C4CC4)nc(-c4ccc(OC)cc4)c3C2)cc1,inactive
14,O=C(c1ccccn1)N1CCc2nc(C3CC3)nc(-c3ccc(Cl)cc3)c2C1,inactive
15,O=C1NCc2ccccc2CC12CCN(Cc1ccc(Cl)s1)C2 (configuration not stated),inactive
16,CCc1ccccc1CN1CCCC12Cc1ccccc1CNC2=O (configuration not stated),inactive
17,O=C1NCc2ccccc2CC12CCCN2Cc1ccccc1Cl (configuration not stated),inactive
18,c1ccc(CN2CC(Oc3ccc4c(c3)OCO4)C2)cc1,inactive
